AmpC no deterg – inhibitors of E. coli AmpC beta-lactamase without detergent; 330,000 compounds, 0.52% hits; Potency, µM (series often up to 57.1 µM), for inactives: at the highest dose activity change, negative = inhibition, actives largely listed as inhibitors; P00811; AmpC nitrocefin hydrolysis, absorbance 480 nm, 0.0001% Triton;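 further: potency means the concentration at half of the fitted maximal effect; plate controls were no compound for no effect and no enzyme for full effect; nearly all actives have a fitted effect of over 20% in size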
Target sequence (P00811 whole entry, looked up): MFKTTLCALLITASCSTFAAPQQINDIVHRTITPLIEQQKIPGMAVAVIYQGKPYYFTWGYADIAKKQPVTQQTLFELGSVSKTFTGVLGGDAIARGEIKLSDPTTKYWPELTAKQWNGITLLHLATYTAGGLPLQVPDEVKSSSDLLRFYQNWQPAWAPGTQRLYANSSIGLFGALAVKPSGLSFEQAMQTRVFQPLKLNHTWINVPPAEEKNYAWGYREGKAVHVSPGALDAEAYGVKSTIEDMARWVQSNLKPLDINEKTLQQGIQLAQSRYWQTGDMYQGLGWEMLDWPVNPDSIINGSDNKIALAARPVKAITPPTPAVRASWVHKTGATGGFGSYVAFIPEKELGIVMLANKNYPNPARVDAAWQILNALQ
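AmpC (5.3 nM in the dispensed reagent) in 20 mM phosphate pH 7.0 with 0.01% (detergent screen) or 0.0001% Triton X-100 was preincubated with compounds for 15 min at room temperature. Nitrocefin was then added from an 800 uM solution, and hydrolysis was followed at 480 nm.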
AmpC detergent – inhibitors of E. coli AmpC beta-lactamase with detergent; AmpC hydrolysis of nitrocefin, absorbance 480 nm, 0.01% Triton; 370,000 compounds, 0.041% hits; Potency, µM (titrated, usually from 114 µM), inactives show at the top dose activity change, negative = inhibition, hits mostly inhibitors;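 further: potency means the concentration at half of the fitted maximal effect; 0% = no-compound wells and -100% = no-enzyme wells; nearly all actives have a fitted effect of over 25% in size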
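20 mM phosphate pH 7.0 + 0.01% (detergent screen) or 0.0001% Triton X-100; 5.3 nM AmpC reagent; cpd preinc 15 min RT; nitrocefin (800 uM stock) to start; A480 q20 s × 4 min; Activity was normalised to no-enzyme and no-compound control wells.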
Cycloheximide cs – counter-screen hit for Shiga toxin inhibitors, cycloheximide; cell reporter, cycloheximide protein synthesis inhibition counterscreen; max response, %; 300,000 compounds, 12% hits; in the data active means max response mostly above about 13%, no sharp cut-off; inactive means mostly below about 14%; further: read at 38.3 µM for the half of the compounds with a filed dose; 0% is about no effect
Shiga toxin inh – blocks Shiga toxin action in Vero cells. Vero cells, Shiga toxin protein synthesis inhibition reporter. inhibition, % at 38.7 µM. 290,000 compounds, 9.2% hits. AID 2315; in the data active means inhibition mostly above about 28%, no sharp cut-off; inactive means mostly below about 43%; further: 0% is about no effect
NS1 inh – inhibitors of influenza NS1 protein function; Potency, µM (highest dose often 46.1 µM), inactives show top-dose activity, positive = more growth; 270,000 compounds, 0.4% hits; AID 2326; calls by dose curve; further: potency means the concentration at half of the fitted maximal effect; actives are rising curves; nearly all actives have a fitted effect of over 50% in size
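Compounds were scored for reversing the slow growth caused by influenza A NS1 in S. cerevisiae, measured by optical density at 600 nm. Assay medium contained 2% galactose at pH 6.0; NS1-free yeast of the same strain were the positive control.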
Numbers without * were called inactive; i = inactive; u = inconclusive; x = no result shown; + = active, no number. Only a selection was taken, and hits are over-represented in it overall. Unless noted, the call rests on the fitted dose curve; in most records, active means well fitted curve in the direction sought with a large enough effect; inconclusive means small, poorly fitted or top-dose-only effect, or another doubt; inactive means no such curve, though single readings can be large; an effect the other way counts as inactive or inconclusive.

SMILES	AmpC no deterg	AmpC detergent	Cycloheximide cs	Shiga toxin inh	NS1 inh
Cc1ccc(C2CC2c2n[nH]c(=S)n2-c2cccc(Cl)c2)cc1 (stereo not drawn)	-26%	0%	-2	-6	6%
c1ccc(-c2cn3nc(-c4ccccc4)cnc3n2)cc1	-12%	2%	49*	+	-12%
Cc1nc2c(-c3ccccc3)cnn2c(N2CCOCC2)c1C	2%	7%	47*	98*	-9%
COc1cc(Cl)c(C)cc1NC(=O)NC1COc2ccccc2C1 (stereo not drawn)	x	-1%	x	x	x
COCCN=C1Sc2nc3ccc(C)cc3cc2CN1Cc1cccs1	34%	5%	12*	36*	-2%
CCOc1ccc2nc(NC(=O)CN3CCOCC3)sc2c1	-51%	3%	37*	87*	0%
CC(C)CCNC(=O)CN(C(=O)CCC(=O)Nc1ccccn1)c1ccc2c(c1)OCCO2	-7%	-11%	22*	56*	-9%
Cc1ccc2oc(Nc3nc(-c4ccccc4)cc(=O)[nH]3)nc2c1	-27%	-11%	11	3	x
Cc1ccc(NC(=O)CSc2ccc3c(c2)OCCO3)nc1	-25%	-3%	x	x	x
O=C(/C=C/c1ccco1)Oc1cc(Br)cc(/C=N/NC(=O)c2ccccc2O)c1	-32%	-11%	39*	22	18%
Cc1ccc(NC(=O)c2noc3c2CCCCC3)cc1C	-14%	2%	43*	107*	1%
O=C(N/N=C/c1coc2ccccc2c1=O)c1ccncc1	-16%	u	-2	-8	3%
O=C(/C=C/c1ccco1)Nc1cccc(S(=O)(=O)N2CCOCC2)c1	-26%	u	2	13	6%
O=C(Cc1ccc(Cl)cc1)NCC(=O)N1CCCC1	-14%	u	-3	-5	1%
Cc1cc(/C=N/n2cnnc2)c(C)n1-c1ccc(OCc2ccc(Cl)cc2Cl)cc1	31%	-2%	-11	-20	-86%
Cc1cccc(NC(=O)/C=C/c2ccc(Cl)cc2)n1	-26%	-6%	35*	65*	-13%
CCc1cccc(NC(c2nnc(-c3ccccc3)o2)c2ccc(F)cc2Cl)c1 (stereo not drawn)	x	1%	x	x	x
CCCN(C(=O)c1cc2c(=O)oc3ccccc3c2s1)c1ccc(CC)cc1	x	-2%	x	x	x
O=C(N/N=C/c1ccc(N2CCOCC2)cc1)c1ccccc1OCCOc1ccccc1	-3%	-5%	10	12	x
COc1cc(NC(=S)Nc2ccc3c(c2)OCCO3)cc(OC)c1OC	-7%	1%	32*	69*	6%
Cc1cc(Nc2ccccc2)nc(N2CCN(C(=O)c3ccc4c(c3)OCO4)CC2)n1	-15%	-18%	x	x	x
Cc1ccc(-c2ccc(/C=N/c3ncn[nH]3)o2)cc1Cl	-14%	1%	17*	26	-23%
C=CCN1C(=O)/C(=C/c2ccc3c(c2)CCCN3CCC)C(=O)NC1=S	-12%	-2%	11*	2	8%
OC1CCCCC1Sc1nc2ccccc2s1 (stereo not drawn)	-5%	u	42*	104*	u
CCOc1ccc2nc(SCC)[nH]c2c1	-26%	5%	54*	125*	-84%
SMILES	AmpC no deterg	AmpC detergent	Cycloheximide cs	Shiga toxin inh	NS1 inh
O=C(CNc1ccccc1)N/N=C/c1ccc2c(c1)OCO2	-26%	-14%	20*	29*	-1%
CCCNC(=O)c1ccccc1NC(=O)C1COc2ccccc2O1 (stereo not drawn)	27%	-4%	22	-15	-1%
CC(=O)Oc1ccc(N2C(=O)C3C(C2=O)C(C(=O)c2ccc(Cl)cc2)N2CCCC32)cc1 (stereo not drawn)	-4%	-1%	29*	6	-10%
O=C(NCc1ccccn1)c1ccc(Cl)s1	-16%	1%	24*	26	-2%
Cc1ccc(CN2CCN(C3CCN(C(=O)c4ccc(C)cc4)CC3)C(=O)C2=O)cc1	x	-5%	x	x	x
Cc1cnc(NC(=O)c2cc3c(C)nn(-c4ccccc4)c3s2)s1	-2%	2%	8	12	18%
CCCCC(=O)NNC(=O)N1c2ccccc2Sc2ccccc21	-32%	-2%	-5	-5	-13%
O=C(Cc1ccc(NC(=O)N2CCSc3ncccc32)cc1)NCc1ccccc1	x	2%	x	x	x
O=C(N/N=C/C=C/c1ccccc1)c1cccs1	-40%	-4%	42*	75*	x
O=C1CN(c2ccccc2)C(=S)N1C(=O)c1ccccc1	-13%	-8%	46*	47*	14%
OCc1cccc(Nc2ncnc3sc4c(c23)CCCCC4)c1	15%	6%	6	-5	-25%
Cc1ccc(C(=O)NC(NC(=S)Nc2ccc(S(N)(=O)=O)cc2)C(Cl)(Cl)Cl)cc1 (stereo not drawn)	-28%	u	1	-4	14%
COc1ccc(C2CC(C)(c3ccc(OC)cc3)Nc3ccccc3N2)cc1 (stereo not drawn)	14%	0%	53*	108*	1%
Cn1c(SCC(=O)Nc2nccs2)nnc1C1CC1	-7%	u	2	-4	7%
CCOC(=O)C1(CCc2ccccc2)CCN(C(=O)CCn2cnnn2)CC1	1%	1%	12*	21	-1%
O=C(CNc1ccc2c(c1)OCO2)N/N=C\c1cn(Cc2ccc(F)cc2)c2ccccc12	-38%	-15%	8	14	13µM*
COc1ccc(/C(N)=N/OC(=O)C2CCCCC2)cc1	-16%	6%	43*	136*	15%
O=C1CCC(C(=O)N2CCC(O)CC2)CN1CCc1ccc(Cl)cc1 (stereo not drawn)	-6%	2%	2	-31	6%
CCn1c(N2CCN(C(=O)c3ccco3)CC2)nc2ccccc21	1%	2%	2	1	-6%
CCOC(=O)c1sc(NC(=O)c2ccc(CC)s2)nc1C	-31%	5%	40*	105*	-1%
O=C(CNc1ccccc1)N/N=C/c1ccc([N+](=O)[O-])cc1	-8%	-2%	9	-3	3%
Cc1cc(NC(=O)Nc2ccccc2F)ccc1Br	-28%	2%	55*	77*	-3%
COc1cccc(NC(=O)c2ccc3c(c2)N(C)CCS3)c1	-27%	-17%	33*	29*	-1%
O=C(/C=C/c1ccc(-c2ccccc2[N+](=O)[O-])o1)c1ccc(Br)cc1	-49%	-1%	11	12	-7%
O=C(N/N=C/c1cccc(F)c1)c1c(O)c2ccccc2[nH]c1=O	-6%	5%	-4	-7	-3%
SMILES	AmpC no deterg	AmpC detergent	Cycloheximide cs	Shiga toxin inh	NS1 inh
Cc1nc2ccccn2c1C(=O)N=Nc1c(O)[nH]c2ccccc12	-10%	-12%	8	-2	25%
COc1cc(NC(=O)CN2C(=O)C(c3ccc(Cl)cc3)=NC23CCCCC3)cc(OC)c1	x	-9%	x	x	x
Cc1cccc(C)c1NC(=O)CNC(=O)c1ccccc1OCc1ccccc1	-6%	-17%	x	x	x
CCCOc1ccc(C(=O)Nc2cccnc2)cc1	-14%	-14%	29*	x	-32%
CC(C)c1ccc2oc(-c3ccc(NC(=O)c4cccc(Br)c4)cc3)nc2c1	x	-5%	x	x	x
O=C(Nc1ccc2c(c1)OCCO2)C1CCN(C(=O)c2ccc(F)cc2)CC1	-6%	1%	31*	109*	-14%
CCOC(=O)C1Oc2ccccc2C(c2ccc(F)cc2)=C1C(=O)OC (stereo not drawn)	18%	x	5	i	x

Source: PubChem
